Test results taken from PubChem BioAssay (Tox21).
Inconclusive results are not listed. Where a call stands in place of a potency, no number is given. Calls of active or inactive are those of the source. Unless noted, calls follow the shape of the dose curve; as a rule, active = well fitted curve in the direction sought with a large enough effect in the repeat runs; inconclusive = weak or mixed curves; inactive = no such curve, though single readings can be large; an effect the other way counts as inactive or inconclusive. Residues, ends and D or L forms follow the SMILES beside them.

Molecular target: Androgen receptor (Homo sapiens) (UniProt P10275)
Sequence (P10275 whole entry, looked up): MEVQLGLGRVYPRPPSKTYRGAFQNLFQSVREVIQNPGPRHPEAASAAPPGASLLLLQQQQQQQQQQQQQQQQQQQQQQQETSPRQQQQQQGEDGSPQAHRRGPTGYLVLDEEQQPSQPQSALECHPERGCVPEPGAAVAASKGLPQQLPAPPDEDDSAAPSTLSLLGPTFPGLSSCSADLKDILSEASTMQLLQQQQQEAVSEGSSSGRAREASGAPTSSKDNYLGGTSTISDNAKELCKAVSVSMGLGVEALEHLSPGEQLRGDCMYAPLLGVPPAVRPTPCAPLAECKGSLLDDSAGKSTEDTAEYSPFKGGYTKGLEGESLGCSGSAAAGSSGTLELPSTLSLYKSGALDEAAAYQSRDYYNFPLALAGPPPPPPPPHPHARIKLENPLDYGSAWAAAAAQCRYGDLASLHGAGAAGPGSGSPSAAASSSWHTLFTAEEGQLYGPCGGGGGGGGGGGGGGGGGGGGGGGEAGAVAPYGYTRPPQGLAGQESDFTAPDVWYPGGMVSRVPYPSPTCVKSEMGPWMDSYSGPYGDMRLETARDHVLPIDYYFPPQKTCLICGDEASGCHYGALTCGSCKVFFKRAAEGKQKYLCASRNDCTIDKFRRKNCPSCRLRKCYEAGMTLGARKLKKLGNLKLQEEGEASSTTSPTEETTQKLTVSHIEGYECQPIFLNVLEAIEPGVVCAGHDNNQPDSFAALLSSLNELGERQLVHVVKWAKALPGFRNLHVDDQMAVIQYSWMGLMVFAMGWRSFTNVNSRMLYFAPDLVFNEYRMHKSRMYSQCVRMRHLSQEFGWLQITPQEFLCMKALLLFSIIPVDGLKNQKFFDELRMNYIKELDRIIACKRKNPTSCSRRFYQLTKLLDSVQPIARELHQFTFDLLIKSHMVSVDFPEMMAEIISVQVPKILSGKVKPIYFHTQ
Experiment: qHTS assay to identify small molecule antagonists of the androgen receptor (AR) signaling pathway (AID 743035; active = well fitted inhibition curve with a large enough effect in the signal ratio in the repeat runs, not every such curve was filed as active; the % refers to the signal ratio)
Conditions: HEK293 AR-UAS-bla, R1881-stimulated, beta-lactamase FRET, 16 h; series mostly up to 58.5 µM
Outline: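 HEK293 cells stably carrying a UAS-driven beta-lactamase reporter (AR-UAS-bla GripTite) were plated for 4 h at 37C, then given compound and the agonist R1881 and incubated 16 h. Reporter activity was read by LiveBLAzer B/G FRET fluorescence after 2 h at room temperature.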

Row | SMILES | Potency
1 | CC[C@H]1OC(=O)C[C@@H](O)[C@H](C)[C@@H](O[C@@H]2O[C@H](C)[C@@H](O)[C@H](N(C)C)[C@H]2O)[C@@H](CCN2C[C@H](C)C[C@H](C)C2)C[C@@H](C)C(=O)/C=C/C(C)=C/[C@@H]1CO[C@@H]1O[C@H](C)[C@@H](O)[C@@H](OC)[C@H]1OC | inactive
2 | c1ccc2c(c1)OCC(CN1CCCCC1)O2 (stereo not drawn) | inactive
3 | C[N+]1(CCCCC[N+]2(C)CCCC2)CCCC1 | inactive
4 | O=C(O)[C@@H]1C[C@H](CP(=O)(O)O)CCN1 | inactive
5 | CCCCCCCCCCCCCCCC(=O)OC[C@H](COP(=O)([O-])OCC[N+](C)(C)C)OC(=O)CCCCCCCCCCCCCCC | inactive

Molecular target: Androgen receptor (Homo sapiens) (UniProt P10275)
Experiment: qHTS assay to identify small molecule agonists of the androgen receptor (AR) signaling pathway (AID 743036; active = well fitted activation curve with a large enough effect in the signal ratio in the repeat runs, with a control signal flat, not every such curve was filed as active; the % refers to the signal ratio)
Conditions: HEK293 AR-UAS-bla GripTite, beta-lactamase FRET ratio, 16 h; series mostly up to 62.4 µM
Outline: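 Fluorescence from a beta-lactamase FRET substrate served as read-out in AR-UAS-bla GripTite HEK293 cells. Cells were treated with DMSO-dissolved compounds for 16 h at 37C, then with LiveBLAzer B/G substrate for 2 h at room temperature.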

Row | SMILES | Potency
6 | CC[C@H]1OC(=O)C[C@@H](O)[C@H](C)[C@@H](O[C@@H]2O[C@H](C)[C@@H](O)[C@H](N(C)C)[C@H]2O)[C@@H](CCN2C[C@H](C)C[C@H](C)C2)C[C@@H](C)C(=O)/C=C/C(C)=C/[C@@H]1CO[C@@H]1O[C@H](C)[C@@H](O)[C@@H](OC)[C@H]1OC | inactive
7 | C[N+]1(CCCCC[N+]2(C)CCCC2)CCCC1 | inactive
8 | O=C(O)[C@@H]1C[C@H](CP(=O)(O)O)CCN1 | inactive
9 | CCCCCCCCCCCCCCCC(=O)OC[C@H](COP(=O)([O-])OCC[N+](C)(C)C)OC(=O)CCCCCCCCCCCCCCC | inactive

Molecular target: Androgen receptor (Homo sapiens) (UniProt P10275)
Experiment: qHTS assay to identify small molecule agonists of the androgen receptor (AR) signaling pathway using the MDA cell line (AID 743040; also: nearly all actives have a fitted effect of over 20% in size)
Conditions: MDA-kb2 AR-luc cells, MMTV luciferase, 16 h; series mostly up to 70.3 µM
Outline: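 MDA-kb2 breast carcinoma cells carrying MMTV-luciferase (responsive to AR and GR), plated 5 h then treated 16 h with compounds at 37C, 0% CO2. Read-out was ONE-Glo luminescence after 30 min at room temperature.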

Row | SMILES | Potency
10 | c1ccc2c(c1)OCC(CN1CCCCC1)O2 (stereo not drawn) | inactive
11 | C[N+]1(CCCCC[N+]2(C)CCCC2)CCCC1 | inactive
12 | O=C(O)[C@@H]1C[C@H](CP(=O)(O)O)CCN1 | inactive
13 | COc1ccc(/C=C/C(=O)Nc2ccccc2C(=O)O)cc1OC | inactive
14 | CCCCCCCCCCCCCCCC(=O)OC[C@H](COP(=O)([O-])OCC[N+](C)(C)C)OC(=O)CCCCCCCCCCCCCCC | inactive

Tested on: not listed separately
Experiment: qHTS assay to identify small molecule antagonists of the androgen receptor (AR) signaling pathway using the MDA cell line - cell viability counter screen (AID 743041; also: nearly all actives have a fitted effect of over 45% in size; also: potency is read from the fitted curve at half-maximal effect)
Conditions: MDA-kb2 viability, CellTiter-Fluor, 16 h, cells co-treated with R1881 androgen agonist; series mostly up to 70.3 µM
Outline: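 MDA-kb2 AR-luc cells (MMTV-luciferase, AR/GR responsive) treated with compounds plus R1881 agonist for 16 h at 37C. CellTiter-Fluor added at 15.5 h; fluorescence read after 30 min in the same wells.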

Row | SMILES | Potency
15 | CCOC(=O)COc1ccc2c(=O)cc(-c3ccccc3)oc2c1 | inactive
16 | CC/C=C\C/C=C\C/C=C\C/C=C\C/C=C\C/C=C\CCC(=O)O | inactive
17 | CC(C)C[C@@H](NC(=O)[C@@H](O)[C@H](N)Cc1ccccc1)C(=O)O | inactive
18 | O=C1CCC/C=C\CCCCCCCCCC1 | inactive
19 | O=C(O)c1ccc(NC2OC[C@@H](O)[C@H](O)[C@H]2O)cc1 (stereo partly drawn) | inactive
20 | CC(C)[C@H](NC(=O)[C@H](CC(=O)O)NC(=O)[C@H](CCCCN)NC(=O)[C@@H](N)CCCN=C(N)N)C(=O)N[C@@H](Cc1ccc(O)cc1)C(=O)O (H-RKDVY-OH) | inactive
21 | CO/N=C(\C(=O)N[C@@H]1C(=O)N2C(C(=O)O)=C(CSc3nc(C)c(CC(=O)O)s3)CS[C@H]12)c1csc(N)n1 | inactive
22 | CC[C@H]1OC(=O)C[C@@H](O)[C@H](C)[C@@H](O[C@@H]2O[C@H](C)[C@@H](O)[C@H](N(C)C)[C@H]2O)[C@@H](CCN2C[C@H](C)C[C@H](C)C2)C[C@@H](C)C(=O)/C=C/C(C)=C/[C@@H]1CO[C@@H]1O[C@H](C)[C@@H](O)[C@@H](OC)[C@H]1OC | inactive
23 | O=C1CCCCCCCCCCCCCC1 | inactive
24 | C[C@@H]1C[C@H]2[C@@H]3C[C@H](F)C4=CC(=O)C=C[C@]4(C)[C@@]3(Cl)[C@@H](O)C[C@]2(C)[C@H]1C(=O)COC(=O)C(C)(C)C | inactive
25 | NCCCC(=O)O | inactive
26 | c1ccc2c(c1)OCC(CN1CCCCC1)O2 (stereo not drawn) | inactive
27 | Cc1cn([C@H]2C[C@H](O)[C@@H](CO)O2)c(=O)[nH]c1=O | inactive
28 | c1ccc(-c2ccc(C(c3ccccc3)n3ccnc3)cc2)cc1 (stereo not drawn) | inactive
29 | CN=C(N)NCCC[C@H](N)C(=O)O | inactive
30 | C[N+]1(CCCCC[N+]2(C)CCCC2)CCCC1 | inactive
31 | O=C(O)[C@@H]1C[C@H](CP(=O)(O)O)CCN1 | inactive

Row | SMILES | Potency
32 | Cc1c(O)c(=O)ccn1C | inactive
33 | CC1(C)S[C@@H]2[C@H](N3C(=O)C(c4ccccc4)NC3(C)C)C(=O)N2[C@H]1C(=O)O (stereo partly drawn) | inactive
34 | COc1ccc(/C=C/C(=O)Nc2ccccc2C(=O)O)cc1OC | inactive
35 | O=C(O)[C@H]1CN(C/C=C/P(=O)(O)O)CCN1 | inactive
36 | CCC(=O)OC(OP(=O)(CCCCc1ccccc1)CC(=O)N1C[C@H](C2CCCCC2)C[C@H]1C(=O)O)C(C)C (stereo partly drawn) | inactive
37 | CC(C)COC(=O)OCN1C(=O)CN(CCN2CC(=O)N(COC(=O)OCC(C)C)C(=O)C2)CC1=O | inactive
38 | CCSCC | inactive
39 | CCCCCCCCCC(=O)NO | inactive
40 | CCN(CC)C(=O)[C@]1(c2ccccc2)C[C@@H]1CN | inactive
41 | CC(C)=CCC/C(C)=C/CC/C(C)=C/CC/C(C)=C/CC1=C(C)C(=O)c2ccccc2C1=O | inactive
42 | C[Se]CC[C@H](N)C(=O)O | inactive
43 | CN(C/C=C/c1ccccc1)Cc1cccc2ccccc12 | inactive
44 | CC1CCCC(C)N1NC(=O)c1ccc(Cl)c(S(N)(=O)=O)c1 (stereo not drawn) | inactive
45 | CC(C)CCC[C@@H](C)[C@H]1CC[C@H]2[C@@H]3CC[C@@H]4C[C@H](O)CC[C@]4(C)[C@H]3CC[C@]12C | inactive
46 | O=[N+]([O-])c1ccc(O)c2ncccc12 | 11.9 µM (active)
47 | CCCCCCCCCCCCCCCC(=O)OC[C@H](COP(=O)([O-])OCC[N+](C)(C)C)OC(=O)CCCCCCCCCCCCCCC | inactive
48 | Nc1cc(Cl)c(NC2=NCCN2)c(Cl)c1 | inactive
